Results published in the supplement of paper PMC7858590.
± gives the standard deviation of the averaged measurements. Over roughly 3,800 compounds, “cell shape (eccentricity) Z-score vs DMSO control” has its median near 1.1; the lowest 2% begin near -4.7. The list comes from a sample in which the lowest values are over-represented; it also holds similar structures and randomly drawn compounds.

The molecules below were run on human monocyte-derived macrophages (M0) (assay: cell shape (eccentricity) Z-score vs DMSO control; higher = more elongated, M2-like morphology). Conditions: 20 µM; 24 h; macrophage state: M0 (M-CSF).

Row | Structure (SMILES) | cell shape (Z-score)
1 | COC1=CC(=O)O[C@@H](/C=C/c2ccccc2)[C@@H]1O | -1.25
2 | CC(=O)O[C@H]1C[C@@H](O)C(C)(C)C2C[C@@H](OC(C)=O)[C@]3(C)C(CC[C@@]4(C)[C@H](c5ccoc5)OC(=O)C5OC543)[C@]21C (stereo partly drawn) | -2.78
3 | CCCCCCCCC(=O)NCc1cc(OC)c(O)cc1I | 0.93
4 | C=C1[C@H]2CC[C@@]3(C)[C@H](c4ccoc4)OC(=O)C[C@]13O[C@H]1C[C@H](O)C(C)(C)[C@H](CC(=O)OC)[C@]12C | -1.66
5 | CO[C@@]12[C@@H]3NC3CN1C1=C(C(=O)C(N)=C(C)C1=O)[C@@H]2COC(N)=O (stereo partly drawn) | -5.51
6 | Cc1cccc(C)c1NC(=O)C[N+](C)(C)C | -4.98
7 | O=C(O)c1ccccc1Nc1ccccc1 | 2.81
8 | c1ccc(COCCCc2cnc[nH]2)cc1 | 2.2
9 | Cc1c(OCC(F)(F)F)ccnc1CS(=O)c1nc2ccccc2[nH]1 (stereo not drawn) | 3.11
10 | C[C@@H]1O[C@@H](O[C@@H]2[C@@H](O)[C@H](O[C@@H]3[C@@H](O)[C@@H](O)[C@H](O[C@H]4[C@H](OC(=O)[C@]56CCC(C)(C)C[C@H]5C5=CCC7[C@@]8(C)C[C@H](O)[C@H](O[C@@H]9O[C@H](C(=O)O)[C@@H](O)[C@H](O)[C@H]9O)[C@@](C)(CO)C8[C@H](O)C[C@@]7(C)[C@]5(C)C[C@H]6O)OC[C@H](O)[C@@H]4O)O[C@H]3C)OC[C@H]2O)[C@H](O)[C@H](O)[C@H]1O (stereo partly drawn) | 0.295
11 | C=C[C@@](C)(O)CCC1C(=C)CCC2[C@@](C)(CO)CCC[C@]12C (stereo partly drawn) | 4.09
12 | N=C(NCCCCCCNC(=N)NC(=N)Nc1ccc(Cl)cc1)NC(=N)Nc1ccc(Cl)cc1 | -6.88
13 | COc1ccnc(CS(=O)c2nc3cc(OC(F)F)ccc3[nH]2)c1OC (stereo not drawn) | -1.46
14 | CCCOc1ccc2[nH]c(NC(=O)OC)nc2c1 | -1.59
15 | CCC(=O)OCC1=CCCC2C1(C)CCC(C)C2(C)CCC(C)CC(=O)O (stereo not drawn) | 0.255
16 | O=C(CCCN1CCC(O)(c2ccc(Cl)cc2)CC1)c1ccc(F)cc1 | -2.24
17 | C[C@@H](Oc1cc(-n2cnc3ccc(CN4CCN(C)CC4)cc32)sc1C(N)=O)c1ccccc1C(F)(F)F | 3.02
18 | Cc1ccc(O)c(N=Nc2ccccc2)n1 | -7.89
19 | c1ccc2cc(C3=NCCN3)ncc2c1 | -4.69
20 | O=C1NN(C(=O)Nc2ccc(Br)cc2)[C@@H](c2ccccc2)[C@@H]1c1ccccc1 | 1.43
21 | CC1(C)CC[C@@]2(C(=O)O[C@@H]3O[C@H](CO)[C@@H](O)[C@H](O)[C@H]3O)C(C1)C1=CCC3[C@@]4(C)CC[C@@H](O[C@@H]5O[C@H](C(=O)O)[C@@H](O[C@@H]6OC[C@@H](O)[C@H](O)[C@H]6O)[C@H](O)[C@H]5O)C(C)(C)C4CC[C@@]3(C)[C@]1(C)C[C@H]2O (stereo partly drawn) | 1.81
22 | COC(=O)Nc1nc2cc(Sc3ccccc3)ccc2[nH]1 | -2.59 ± 3.9
23 | CC(O)CCCc1cc(O)cc(O[C@@H]2O[C@H](CO)[C@@H](O)[C@H](O)[C@H]2O)c1 (stereo partly drawn) | 0.302
24 | CCOC(=O)[C@H](CCc1ccccc1)N[C@@H](C)C(=O)N1Cc2ccccc2C[C@H]1C(=O)O | 2.22
25 | Cc1cc(O)cc2oc3cc(O)cc(O)c3c(=O)c12 | -1.58
26 | COc1c2c(cc3occ(-c4ccc5c(c4)OCO5)c(=O)c13)OC(C)(C)C=C2 | 1.71
27 | COc1cc2nc(N3CCCN(C)CC3)nc(NC3CCN(Cc4ccccc4)CC3)c2cc1OC | 3.25

Row | Structure (SMILES) | cell shape (Z-score)
28 | C[C@@H]1O[C@@H](O[C@@H]2[C@@H](O)[C@H](OC(=O)[C@]34CCC(C)(C)CC3C3=CCC5[C@@]6(C)CC[C@H](OC7OC(CO)C(OC8OCC(O)C(O)C8O)C(O)C7O)C(C)(C)C6CC[C@@]5(C)[C@]3(C)CC4O)O[C@H]2CO)[C@H](O)[C@H](O)[C@H]1O[C@H]1OC[C@](O)(CO)[C@H]1O (stereo partly drawn) | -11.6
29 | CC(C)=CCc1c(O)cc(O)c2c1OC(c1ccc(O)c(O)c1)CC2=O (stereo not drawn) | 1.24
30 | O=C1C[C@@H](c2ccc(O)c(O)c2)Oc2cc(O[C@@H]3O[C@H](CO)[C@@H](O)[C@H](O)[C@H]3O)cc(O)c21 | 0.661 ± 1.8
31 | CC(C)(C)CC(C)(C)c1ccc(OCCOCC[N+](C)(C)Cc2ccccc2)cc1 | -0.216
32 | CC(Cc1ccc(O)c(O)c1)(NN)C(=O)O (stereo not drawn) | -0.173
33 | O=C(O)c1cc2cc(OCc3ccccc3)ccc2[nH]1 | 1.63
34 | CC1OC(OC2C(CO)OC(OC(=O)[C@]34CCC(C)(C)CC3C3=CCC5[C@@]6(C)CC[C@H](OC7OC(C)C(OC8OCC(O)(COC9OCC(O)C(OC%10OCC(OC%11OCC(O)(CO)C%11O)C(O)C%10O)C9O)C8O)C(O)C7O)C(C)(C)C6CC[C@@]5(C)[C@]3(C)CC4)C(O)C2O)C(O)C(O)C1O (stereo partly drawn) | 2.74
35 | CC(C)(C)CC(C)(C)c1ccc(O)c(-n2nc3ccccc3n2)c1 | -0.381
36 | CCOC(=O)N[C@@H]1CC[C@@H]2[C@@H](C1)C[C@H]1C(=O)O[C@H](C)[C@H]1[C@H]2/C=C/c1ccc(-c2cccc(F)c2)cn1 | 5.12
37 | COC(CCc1ccc(O)c(O)c1)CC(=O)CCc1ccc(O)c(O)c1 (stereo not drawn) | 1.18
38 | Cc1cc2nc3c(=O)[nH]c(=O)nc-3n(C[C@@H](O)[C@@H](O)[C@@H](O)CO)c2cc1C | 0.422
39 | O=C(c1ccc(Nc2nccc(-c3cc4ccccc4s3)n2)cc1)N1CCC(N2CCCC2)CC1 | -4.98
40 | O=C1c2ccccc2CCC1CNCCc1ccc(O)cc1 (stereo not drawn) | 2.69
41 | N#CC(=C(N)Sc1ccc(N)cc1)c1ccccc1C(F)(F)F | 4.79
42 | COc1cc(C)c2c(=O)cc(-c3ccccc3)oc2c1 | 1.41
43 | CCOC(=O)C1=C(C)NC(C)=C(C(=O)OC)C1c1cccc([N+](=O)[O-])c1 (stereo not drawn) | 1.64
44 | CC(=O)O[C@@H]1CC2C(C)(C)[C@H](O)CC[C@]2(C)C2CC[C@@]3(C)[C@H](c4ccoc4)OC(=O)C4OC43[C@@]21C (stereo partly drawn) | 2.33
45 | Cc1cc(O)c(C=O)c2c1C(=O)Oc1c(C)c(O)c3c(c1O2)C(O)OC3=O (stereo not drawn) | 1.11
46 | COc1ccc(C(=O)/C=C/c2ccccc2)cc1 | 3.14
47 | c1ccc2nc(C3=NCCN3)cnc2c1 | 1.3
48 | CC(C)C12CC1C(C)(O[C@@H]1O[C@H](CO)[C@@H](O)[C@H](O)[C@H]1O)CC2=O (stereo partly drawn) | 1.52
49 | Cc1cccc(-c2[nH]c(C(C)(C)C)nc2-c2ccc3nccnc3c2)n1 | 4.84
50 | CC(=O)O[C@@H]1CC2C(C)(C)C(=O)C=C[C@]2(C)C2CC[C@@]3(C)[C@H](c4ccoc4)OC(=O)[C@H]4O[C@]43[C@@]21C (stereo partly drawn) | -4.89
51 | CO[C@@H]1CC(OC2CCC3(C)C(CCC45CCC(C6=CC(=O)OC6)C(C)(CCC43)C5=O)C2)O[C@H](C)[C@@H]1O[C@@H]1O[C@H](CO[C@@H]2O[C@H](CO)[C@@H](O)[C@H](O)[C@H]2O)[C@@H](O)[C@H](O)[C@H]1O (stereo partly drawn) | 1.71
52 | Oc1ccc(-c2nc(-c3ccc(F)cc3)c(-c3ccncc3)[nH]2)cc1 | -5.27
53 | Cc1cc(=O)oc2c(O)c(O)ccc12 | 1.41
